Screening results: PubChem, National Center for Advancing Translational Sciences (NCATS)
The list is not random: actives were taken first. Their share in the collection is about 12%.
NS1 inh: blocks influenza NS1 protein function; Potency, µM (top dose mostly 46.1 µM), without a hit: at the top dose activity, positive = more growth; 0.4% of 270,000 active; note: potency is the fitted concentration of half-maximal effect; actives are rising curves; nearly all actives have a fitted effect of over 50% in size
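S. cerevisiae expressing influenza A NS1, grown in glucose, washed, then diluted 1:100 into pH 6.0 -URA galactose medium with 23 nl compound. Growth recovery read as OD600; NS1-free strain serves as control.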
SARS PLP yeast: inhibitors of SARS-CoV papain-like protease in yeast. S. cerevisiae expressing SARS-CoV PLpro, growth rescue. Potency, µM (highest dose often 32.9 µM), for the others: top-dose activity, positive = growth rescue, most hits filed as activators. 0.19% of 330,000 active; note: potency is the fitted concentration of half-maximal effect; 0% is about no effect; nearly all actives have a fitted effect of over 55% in size
Shiga toxin inh: inhibitors of Shiga toxin in Vero cells | Vero cells, Shiga toxin protein synthesis inhibition reporter | inhibition, % at 38.7 µM | 9.2% of 290,000 active | AID 2315; in the data active = inhibition mostly above about 28%, no sharp cut-off; inactive = mostly below about 43%; note: 0% is about no effect
Cycloheximide cs: counter-screen hit for Shiga toxin inhibitors, cycloheximide; cell reporter, cycloheximide protein synthesis inhibition counterscreen; max response, %; 12% of 300,000 active; AID 2314; in the data active = max response mostly above about 13%, no sharp cut-off; inactive = mostly below about 14%; note: read at 38.3 µM for the half of the compounds with a filed dose; 0% is about no effect
* hit, by the source's call; ? = inconclusive; · = no result given; + = active, no number. Unless noted, calls come from the whole dose curve.

SMILES	NS1 inh	SARS PLP yeast	Shiga toxin inh	Cycloheximide cs
COc1ccccc1/C=N/NC(=Nc1ccc(C)cc1)c1nc2ccccc2s1	11%	1%	184*	53*
CCn1c(SCC(=O)c2ccc(C)cc2)nnc1-c1ccoc1C	-13%	-11%	0	27*
Cc1ccc2nc(-c3ccc(NC(=O)CCN4C(=O)c5ccccc5C4=O)cc3)sc2c1	?	?	79*	55*
CCCCN(Cc1ccco1)C(=O)C1CCCN(c2ncnc3c2nc2n3CCCCC2)C1 (centres undefined)	-53%	-2%	25	3
CSCCC(NC(=O)c1ccc(Cl)cc1Cl)C(=O)OC1CCCCC1=O (centres undefined)	·	-1%	·	·
CCOC(=O)/C=C1\SCC(=O)N1CC(=O)NC(C)c1ccc(F)cc1 (centres undefined)	12%	-6%	6	1
COc1ccc(Nc2cc(Nc3ccc(OC)cc3)ncn2)cc1	-1%	-2%	-4	7
COc1cc(/C=N/NC(=O)CNC(=O)c2ccc3c(c2)OCCO3)ccc1O	1%	0%	17	11
CCCCNC(=O)[C@H](Cc1c[nH]c2ccccc12)NC(=O)c1ccccc1Cl	8%	4%	11	-1
Cc1cc(=O)oc2cc(OCCSCCN3CCCCC3)ccc12	4%	1%	14	6
Cc1ccc(NC(=O)CN(C)S(=O)(=O)c2ccc(Cl)s2)c(O)c1	·	-4%	·	·
CC(C)NC(=O)N(C)C[C@H]1Oc2ccc(NC(=O)Cc3ccccc3)cc2C(=O)N([C@H](C)CO)C[C@@H]1C	·	1%	·	·
CC(=O)NC(=S)Nc1ccccc1F	3%	1%	19	4
Cn1nccc1C(=O)NC1CCN(Cc2ccccc2)CC1	-21%	1%	-11	2
N#Cc1ccc(C23CC4(C2)[C@H](CN(CC2CCCCC2)[C@@H]4c2ccccc2)C3c2ccc(C(F)(F)F)cc2)cc1 (some centres undefined)	13%	-5%	-2	-1
O=C(O)C1C2C=CC(C2)C1C(=O)NCCc1cccc(Cl)c1 (centres undefined)	-1%	-2%	2	2
Cc1cc(NC(=O)c2sc(Nc3ccc(F)cc3)nc2N)no1	·	6%	103	28*
Cc1cc(N/C=C/C(=O)c2ccccc2)ccc1Br	8%	0%	56*	37*
Cc1ccc(OCCNC(=O)c2ccccc2F)cc1	-5%	1%	40*	21*
O=S(=O)(c1ccc2ccccc2c1)N1CCN(C(=S)Nc2ccc(F)c(Cl)c2)CC1	-6%	7%	14	-2
O=C(O)c1cccc(NC(=S)NC(=O)c2ccc(-c3ccccc3)cc2)c1	8%	-1%	143*	46*
CCCCN1C(=O)/C(=C/C=C2\Oc3ccccc3N2CC)SC1=S	-6%	-1%	10	-6
CCOC(=O)c1[nH]c2ccccc2c1NC(=O)NC(C)C	1%	1%	11	-1
CC(=O)c1sc(NC(=O)c2ccc(F)c(S(=O)(=O)N3CCOCC3)c2)nc1C	·	2%	·	·
CCOC(=O)c1ccc(NC(=O)N(CC)CC)cc1	-4%	1%	62*	37*
SMILES	NS1 inh	SARS PLP yeast	Shiga toxin inh	Cycloheximide cs
O=C(NNC(=O)c1ccc(Cl)cc1Cl)c1csc(-c2cccnc2)n1	-3%	-1%	22	19*
Cc1cccc2[nH]c(SCC(=O)N3CCOCC3)nc12	-4%	3%	109*	21
Cc1ccnc(SCCn2c(N3CCOCC3)nc3c2c(=O)[nH]c(=O)n3C)n1	26%	·	·	·
CCc1ccc(-c2nnn(CCC#N)n2)cc1	·	-1%	40*	29*
Cc1cccc(N=C(NO)c2nonc2N)c1	1%	10%	-9	-5
Cc1ccc(Sc2ncccc2COC(=O)NC(C)C)cc1	·	-5%	118*	37*
COC(=O)c1[nH]c2c(c1C)C(=O)CC(c1ccccc1)C2 (centres undefined)	-11%	?	-2	-2
COc1ccc(NC(=O)C2Cc3ccccc3CN2C(=O)c2ccccc2)cn1 (centres undefined)	-11%	-8%	22	7
Cc1ccc(NC(=S)Nc2cccc3cnccc23)cc1C	-1%	2%	54	32*
COc1ccc(/C=N/NC(=O)OC(C)(C)C)cc1OC	-1%	16%	+	14*
Cc1cc(-c2nnc(CCC(=O)NC(C)c3ccc(F)cc3)o2)no1 (centres undefined)	2%	-1%	43	10
Cc1cc(Cl)ccc1OC(C)C(=O)Nc1ccc(C(=O)Nc2ccccc2C(=O)O)cc1 (centres undefined)	-8%	-10%	-8	-3
Cc1cc(NC(=O)CCN2C(=O)C3C4C=CC(C4)C3C2=O)ccc1Br (centres undefined)	-6%	-4%	52	23*
Cn1nc(-c2ccccc2)cc1NC(=O)Nc1ccc(C(C)(C)C)cc1	-8%	-8%	17	2
O=C(O)CCc1ccc(-c2ccc(F)cc2)n1CC(=O)O	11%	9%	-10	-1
CCOCC(=O)Nc1nc2ccc(OC)cc2s1	-3%	1%	67*	53*
CN(C)c1ccc(C(O)Cc2nc3ccccc3n2C)cc1 (centres undefined)	-9%	-7%	63*	25*
CSc1ccc(CNc2cccc3ccccc23)cc1	-6%	-3%	22	8
CC(C)OC(=O)c1c(NC(=O)c2ccco2)sc2c1CCCCC2	?	12%	-3	13
CCN(CC)C(=S)SCC(=O)c1ccc(Br)cc1	-18%	-59%	167*	107*
COc1ccc(Nc2cc(Nc3cccc(OC)c3)ncn2)cc1	-3%	1%	56*	54*
COc1ccc(OC)c(Cc2nnc(CCC(=O)NC3C4CC5CC(C4)CC3C5)o2)c1 (centres undefined)	-10%	1%	-16	6
CCN1CCN(CC(=O)N2N=C(c3cccs3)CC2c2ccc(OC)cc2)C(=O)C1=O (centres undefined)	·	0%	16	4
O=C(COC(=O)c1cccnc1Cl)c1ccccc1	-28%	-8%	71*	47*
CC(Cc1cccs1)NC(=S)Nc1ccccc1 (centres undefined)	-29%	10%	40*	18*
SMILES	NS1 inh	SARS PLP yeast	Shiga toxin inh	Cycloheximide cs
S=C(NC1CCCCC1)NC1CC2C=CC1C2 (centres undefined)	-36%	13%	5	1
COc1cc(OC)cc(C(=O)NCC(=O)OC2CCCCC2=O)c1 (centres undefined)	·	0%	·	·
COCCn1cnc2c(c1=O)c1nc3ccccc3nc1n2/N=C/c1ccco1	1%	3%	4	-2
Cc1ccc(C(=O)CSc2nnc(-c3ccco3)n2Cc2ccccc2)cc1	-25%	6%	90	22*
COc1ccc(C2CC(c3cccs3)=Nc3ccccc3S2)cc1 (centres undefined)	?	-15%	83*	61*
COc1ccccc1C(O)Cc1nc2ccccc2n1C (centres undefined)	-3%	17%	108*	63*
COc1cc(/C=C2\CCC(C3CCCC3)C2=O)ccc1OC(C)C (centres undefined)	-2%	-1%	5	-3
Cc1ccc2cc(C)c(N3CCN(c4ccccn4)CC3)nc2c1	-95%	-19%	51*	28
C/C(CC(=O)Nc1cccnc1)=N\NC(=O)C(=O)NC(C)C	0%	1%	16	6
O=C(O/N=C1/CCSc2ccccc21)c1ccccc1	-56%	-18%	40*	39*
O=C(O)c1ccc(-c2nc(-c3ccc(Cl)cc3Cl)cs2)cc1	·	-6%	77*	34*
